Screens: PubChem BioAssay, National Center for Advancing Translational Sciences (NCATS)
TRb SRC2 PPI: TRbeta-SRC2 interaction inhibition. P10828. TRbeta-SRC2 peptide binding, fluorescence polarization; receptor liganded with 1 µM T3. Potency, µM (titrated, usually from 106 µM), usual class: inhibitors. 0.065% of 280,000 active. AID 1469; further: nearly all actives have a fitted effect of over 50% in size
Target sequence (P10828 whole entry, looked up): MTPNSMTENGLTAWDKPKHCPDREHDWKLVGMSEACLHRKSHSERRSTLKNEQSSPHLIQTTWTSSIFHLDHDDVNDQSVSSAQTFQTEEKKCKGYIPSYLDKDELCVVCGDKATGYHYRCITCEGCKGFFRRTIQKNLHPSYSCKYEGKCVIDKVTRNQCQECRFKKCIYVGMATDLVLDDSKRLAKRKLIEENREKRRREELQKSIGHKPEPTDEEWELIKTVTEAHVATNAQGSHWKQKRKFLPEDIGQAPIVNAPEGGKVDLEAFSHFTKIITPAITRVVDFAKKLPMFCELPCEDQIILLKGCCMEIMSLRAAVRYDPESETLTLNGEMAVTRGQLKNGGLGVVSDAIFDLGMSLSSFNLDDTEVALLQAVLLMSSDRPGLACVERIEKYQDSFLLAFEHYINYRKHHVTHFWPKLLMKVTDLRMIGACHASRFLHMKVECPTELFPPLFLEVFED
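Human TRb ligand-binding domain (0.6 uM) is mixed with 20 nM Texas Red SRC2 peptide and 1 uM T3; after compound addition and 5 hr at ambient temperature, polarization is measured and normalized to unbound and bound controls.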
APE1 inh-1: inhibitors of human APE1 endonuclease; P27695; recombinant APE1, TAMRA/BHQ-2 abasic DNA cleavage fluorescence; Potency, µM (highest dose often 65.8 µM), hits mostly inhibitors; 0.35% of 350,000 active; AID 2517; further: nearly all actives have a fitted effect of over 55% in size
Target sequence (P27695 whole entry, looked up): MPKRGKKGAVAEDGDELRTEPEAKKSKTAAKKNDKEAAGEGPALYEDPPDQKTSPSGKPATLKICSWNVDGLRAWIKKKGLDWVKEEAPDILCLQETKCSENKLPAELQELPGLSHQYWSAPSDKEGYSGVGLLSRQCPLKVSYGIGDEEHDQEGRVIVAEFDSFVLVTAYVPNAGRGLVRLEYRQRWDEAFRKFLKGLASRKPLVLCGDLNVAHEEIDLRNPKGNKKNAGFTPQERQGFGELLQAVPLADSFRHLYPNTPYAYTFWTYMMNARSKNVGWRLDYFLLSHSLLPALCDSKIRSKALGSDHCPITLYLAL
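APE1 at 0.75 nM preincubated 15 min at room temperature with compound. Reaction then started with 50 nM double-stranded THF-abasic substrate labelled with TAMRA/BHQ-2, and 525/598 nm fluorescence read kinetically. Activity taken as third-minus-first read difference, normalized to DMSO and NSC13755 controls.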
TexasRed fluor: alters Texas Red total fluorescence, flagging assay interference; 0.29% of 280,000 active; Potency, µM (doses to about 106 µM); TRb/SRC2 Texas Red total fluorescence interference; AID 1479; active means well fitted curve in either direction with a large enough effect; inconclusive means small, poorly fitted or top-dose-only effect
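Human TRβ ligand-binding domain (0.6 uM) and Texas Red SRC2 peptide (20 nM) in Tris buffer with 1 uM T3 and 5% DMSO were incubated with pinned compound for 5 hr at ambient temperature. Total fluorescence was computed as S + 2P (555/632 nm).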
RECQ1 inh: inhibitors of human RECQ1 DNA helicase; P46063; 0.54% of 240,000 active; RECQ1 DNA unwinding, red fluorescence kinetic read; AID 2549; Potency, µM (titrated, usually from 57.3 µM), most hits filed as inhibitors; further: nearly all actives have a fitted effect of over 30% in size
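50 nM RECQ1T1 preincubated 15 min with compound in Tris pH 8.0 buffer with MgCl2, DTT, Tween-20 and 2.5 ug/ml poly(dI-dC); started with 200 nM TAMRA/BHQ-2 forked duplex and 2 mM ATP. Unwinding read as fluorescence (525/598 nm), two reads 2 h apart.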
BLM inh: Bloom syndrome helicase (human) inhibition; Potency, µM (series often up to 56.1 µM), actives largely listed as inhibitors; P54132; 0.2% of 350,000 active; recombinant BLM DNA unwinding, fluorescence dequenching; AID 2528; further: nearly all actives have a fitted effect of over 35% in size
WRN inhibitor: inhibitors of human WRN helicase. Potency, µM (highest dose often 114 µM), usual class: inhibitors. 0.46% of 360,000 active. WRN helicase unwinding, fluorescent forked duplex, kinetic. Q14191. AID 651768; further: nearly all actives have a fitted effect of over 55% in size
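Enzyme (20 nM final) and test compound sit together 15 min at room temperature before substrate addition. Substrate is a single-forked duplex oligonucleotide (100 nM) labelled with fluorophore and quencher, with 2 mM ATP; helicase unwinding raises red fluorescence, read kinetically.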
APE1 dye cs: displaces fluorescent dye from DNA, flagging APE1 artifacts | shares compounds with APE1 inh-1 | DNA fluorescent dye displacement counterscreen, fluorescence | Potency, µM (series often up to 28.5 µM), most hits filed as inhibitors | 7% of 480 active | AID 2564;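 further: loss of thiazole orange fluorescence as the dye is displaced from duplex DNA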
Endo IV inh: Endo IV (E. coli) inhibition counter-screen | AID 2565 | Potency, µM (series often up to 27.1 µM), usual class: inhibitors | E. coli Endo IV, fluorogenic AP-site DNA cleavage | shares compounds with APE1 inh-1 | 4% of 560 active
APE1 inh-2: APE1 (human) endonuclease inhibition, confirmation; Potency, µM (series often up to 57.1 µM), most hits filed as inhibitors; purified APE1, fluorogenic abasic-site DNA cleavage; shares compounds with APE1 inh-1; AID 2572; 44% of 750 active; further: nearly all actives have a fitted effect of over 30% in size
APE1 FP: displaces DNA from human APE1 in FP assay; shares compounds with APE1 inh-1; APE1 binding to TAMRA-labelled double-stranded DNA, fluorescence polarization displacement; Potency, µM (series often up to 28.5 µM), hits mostly inhibitors; 7% of 480 active; AID 2573
A number is an active result; n = inactive; u = inconclusive; x = no result given; [ ] = dose if it differs, or a comment. Rows were chosen to be rich in hits. Some 0.91% of all compounds tested hit in one or more screens of this group. Unless noted, the call rests on the fitted dose curve; in most records, active means well fitted curve in the direction sought with a large enough effect; inconclusive means small, poorly fitted or top-dose-only effect, or another doubt; inactive means no such curve, though single readings can be large; an effect the other way counts as inactive or inconclusive.

SMILES	TRb SRC2 PPI	APE1 inh-1	TexasRed fluor	RECQ1 inh	BLM inh	WRN inhibitor	APE1 dye cs	Endo IV inh	APE1 inh-2	APE1 FP
NN1C(=O)/C(=C\c2ccco2)SC1=S	n	14.1µM	n	u	u	n[11.6 µM]	n	n	u	n
Cc1cccc(C)c1NC(=O)CSc1nnc(-c2ccco2)c(-c2ccco2)n1	n	16µM	u	14µM	n	35µM	u	n	3.5µM	n
CN(CC(=O)Nc1cccc(F)c1)C(=O)c1ccc(N2C(=O)c3ccccc3C2=O)cc1	x	n	x	x	x	n	x	x	x	x
O=C1C2C3C=CC(CC3)C2C(=O)N1c1nccs1 (stereo unspecified)	n	6.31µM	n	22.4µM	n	39.8µM	n	n	u	n
Nc1cc(C(=O)O)ccc1Sc1ccccc1C(=O)O	n	u	n	n	n	n	x	x	n	x
CCCN(CCC)C(=O)CN1C(=O)CSc2ccc(S(=O)(=O)N3CCC(C)CC3)cc21	n	x	n	x	n	x	x	x	x	x
COc1ccc(C(CC(=O)N2CCCCC2)c2c(OC)cc(OC)c3c(-c4ccccc4)cc(=O)oc23)cc1 (stereo unspecified)	n	25µM	n	u	n	n[11.6 µM]	n	u	7.9µM	14µM
Cc1ccc(CNc2ccc(N3CCNCC3=O)cc2)cc1	x	n	x	x	x	x	x	x	x	x
COc1c(Cl)cc(C(=O)NN)cc1Cl	n	n	n	n	n	n	x	x	x	x
COc1ccc(OC)c(/C(C)=N/Nc2ccc(C(=O)O)cc2)c1	n	28µM	n	n	n	n	n	n	u	n
CN(C)CCCN(C(=O)c1ccc2c(c1)OCCO2)c1nc2ccccc2s1	n	x	n	x	n	x	x	x	x	x
Oc1ccc(/C=N/N2CCOCC2)c(O)c1O	n	7.1µM	n	n	n	u	n	n	u	n
COc1ccc(CCN2CC(C(=O)NCc3cnn(C(C)C)c3)CCC2=O)cc1 (stereo unspecified)	x	n	x	x	n	n	x	x	x	x
O=C(O)CCCCCCCCCCC(=O)O	n	x	n	x	x	x	x	x	x	x
COc1cc(/C=N/Nc2ccc(C(=O)O)cc2)ccc1O	n	14µM	n	n	n	n	n	n	14µM	n
CCOc1ccc(S(=O)(=O)Nc2nc3ccccc3nc2-n2ccc(=NC(=O)c3cccs3)cc2)cc1	n	n	n	n	n	n	x	x	x	x
COc1ccc(CNC(=O)CCc2c(C)nn(-c3ccc(N4CCCCC4)nn3)c2C)cc1	n	x	n	x	n	x	x	x	x	x
CC(C)(C)N[S+](=O)([O-])c1cccc(-c2nnc(SCC(=O)Nc3ccc(C(=O)O)cc3)n2-c2ccccc2)c1	x	n	x	x	x	x	x	x	x	x
CC[n+]1c(/C=C/N(C)c2ccccc2)oc2ccc(Cl)cc21	n	n	n	n	n	n	x	x	x	x
CC(=O)Oc1cc2cccc(OC(C)=O)c(=O)c2c(OC(C)=O)c1OC(C)=O	n	0.447µM	n	3.16µM	u	8.91µM	n	n	6.31µM	n
Nc1ccc(N)c(C(=O)O)c1	n	1.3µM	u	11µM	5.6µM	32µM	x	x	2.2µM	x
CC(C)CC(=O)n1nc(-c2ccco2)nc1NCc1ccc(Cl)cc1	n	x	n	x	n	x	x	x	x	x
COc1ccc(CNC(=O)C2CCN(c3cc(C(=O)Nc4cccc(OC)c4)ccn3)CC2)cc1	x	n	x	x	n	n	x	x	x	x
CCN(CC)CCNc1ccc(CO)c2sc3ccccc3c(=O)c12	n	u	n	n	n	n	7.94µM	n	15.8µM	n
COc1ccc(-c2c(C)c3ccc(O)c(CN4CCCC4)c3oc2=O)cc1	n	x	n	x	n	x	x	x	x	x
SMILES	TRb SRC2 PPI	APE1 inh-1	TexasRed fluor	RECQ1 inh	BLM inh	WRN inhibitor	APE1 dye cs	Endo IV inh	APE1 inh-2	APE1 FP
CCOC(=O)C1=C(Cc2ccc(C)cc2)C(=O)c2ccccc2C1=O	n	n	n	n	n	x	x	x	x	x
Cc1ccc(CNS(=O)(=O)c2ccc3c(c2)NC(=O)C(C)S3)cc1 (stereo unspecified)	x	n	x	x	n	n	x	x	x	x
N=C1/C(=C\c2coc3ccccc3c2=O)C(=O)N=C2SC=CN12	n	n	n	n	n	n	x	x	x	x
Cc1ccc(S(=O)(=O)NCC(C)n2cncn2)cc1C (stereo unspecified)	x	n	x	x	n	n	x	x	x	x
CCn1c(=O)c(CCC(=O)N2CCN(c3ccccn3)CC2)c(C)c2c(C)nn(-c3cccc(C)c3)c21	x	n	x	x	n	n	x	x	x	x
O=[N+]([O-])c1ccc(/C([O-])=C(/C(=S)NCc2ccco2)[n+]2ccccc2)cc1	n	8.91µM	u	n	n	n	n	n	u	u
O=c1cc(-c2ccccc2O)oc2cc(O)cc(O)c12	n	n	n	n	n	x	x	x	x	x
COCCN=c1scc(-c2ccco2)n1/N=C/c1ccc(O)c(O)c1O	n	8.9µM	n	8.9µM	10µM	28µM	11µM	n	4.5µM	14µM
CCCCCCC/C=C\CCCCCCCCC(=O)O	n	n	n	u	x	x	x	n	n	x
CCN(Cc1ccccc1)c1ccc(/C=N/NS(=O)(=O)c2cccc([N+](=O)[O-])c2)cc1	n	n	n	n	n	n	x	x	x	x
COCCCNC(=O)CN1C(=O)COc2ccc(S(=O)(=O)N3CC(C)CC(C)C3)cc21 (stereo unspecified)	x	n	x	x	n	n	x	x	x	x
O=C(N/N=C/c1ccc([N+](=O)[O-])o1)c1cc2ccccc2o1	n	u	n	n	n	n	x	x	x	x
Cn1c(=O)c(NCCc2ccccc2)c2c3c(cccc31)C(=O)c1ccccc1-2	28µM	32µM	45µM[fluorescent]	10µM	u	40µM	n	u	u	0.79µM
CCSC1=N/C(=C\c2ccc(-c3ccccc3[N+](=O)[O-])o2)C(=O)S1	u	u	u	n	n	n	x	x	x	x
C=C(C)CCOC(=O)C(CC(=O)O)NCc1ccco1 (stereo unspecified)	n	u	n	n	n	n[11.6 µM]	x	x	u	x
COc1ccc(C(C)(C)C)cc1NC(=O)C1=CC=CN2CCS(=O)(=O)N=C12	x	n	x	x	x	n	x	x	x	x
COC(=O)[C@@H]1CC[C@H](C)[C@@H](c2ccc(C)cc2)N1C(=O)c1ccc(/C=N\OC[C@@H](O)[C@H]2O[C@H]3OC(C)(C)O[C@H]3[C@@H]2O)cc1	n[11.2 µM]	n[12.4 µM]	n[11.2 µM]	n[11.5 µM]	n[12.4 µM]	x	x	x	x	x
CC1=N/C(=C/c2ccco2)C(=O)O1	n	25µM	n	u	n	n[11.6 µM]	n	n	35µM	n
